Active and inactive are the calls of the source. Rule for the calls: active = hit-call score of the fitted dose curve at least 0.9, where 1 is the maximum; inconclusive = response in the unintended direction; inactive = score below 0.9.

guinea pig Sigma Receptor, Non-selective Binding, SIGMAR1 (gene 100135589), sequence (Q60492 whole entry, looked up): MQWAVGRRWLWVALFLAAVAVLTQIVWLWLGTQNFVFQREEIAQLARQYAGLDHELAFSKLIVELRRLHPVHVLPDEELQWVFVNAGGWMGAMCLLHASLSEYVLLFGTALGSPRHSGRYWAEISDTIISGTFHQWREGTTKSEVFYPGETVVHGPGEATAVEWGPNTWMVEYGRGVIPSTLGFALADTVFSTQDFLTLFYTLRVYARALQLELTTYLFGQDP

This assay has as its target guinea pig Sigma Receptor, Non-selective Binding, SIGMAR1 (gene 100135589) (UniProt Q60492). The assay is described as follows: NVS_OR_gSIGMA_NonSelective: NovaScreen (NVS) Nuclear Receptor Binding Assay for guinea pig Sigma Receptor, Non-selective Binding (AID 2283367). On the procedure:
NVS_OR_gSIGMA_NonSelective is a biochemical, single-readout assay that uses extracted gene-proteins from Guinea pig brain membranes in a tissue-based cell-free assay. Measurements were taken 1 hour after chemical dosing in a 48-well plate.NVS_OR_gSIGMA_NonSelective is one of one assay component(s) measured or calculated from the NVS_OR_gSIGMA_NonSelective assay. It is designed to make measurements of radioligand binding, a form of binding reporter, as detected with scintillation counting signals by Filter-based radiodetection technology.Data from the assay component NVS_OR_gSIGMA_NonSelective was analyzed into 1 assay endpoint. This assay endpoint, NVS_OR_gSIGMA_NonSelective, was analyzed in the positive analysis fitting direction relative to DMSO as the negative control and baseline of activity. Using a type of binding reporter, loss-of-signal activity can be used to understand changes in the binding as they relate to the gene Sigmar1. Furthermore, this assay endpoint can be referred to as a primary readout, because the performed assay has only produced 1 assay endpoint. To generalize the intended target to other relatable targets, this assay endpoint is annotated to the misc protein intended target family, where the subfamily is chaperone.
Binding assays used specific radioligands (tritiated, iodinated) with non-radioactive competitive displacement ligands in agonist or antagonist protocols (as indicated) and various reference compounds and inhibitors to titrate specific binding to receptors and transporters. Most enzyme assays (CYPs, kinases, phosphatases, proteases, HDACs) used recombinant protein and specific substrates (fluorescence mostly, some colorimetric and radioactive) and inhibitors, followed by a biochemical separation of substrate and product. All assays for the biochemical HTS were initially run in duplicate at a single concentration (10 uM for CYP450 assays and 25 uM for all others). […] Each assay was run with positive and negative controls, and concurrent controls on every plate. The follow-up (secondary) screen tested active chemical-pairs in concentration series, as well as a few additional assays not tested in the primary screen, some selected negative inactives, and several cases re-run in the concentration series for confirmatory purposes.
Usually AC50 stands for the concentration at which the activity in the assay is half-maximal. For `OC1CCC(C2CCCCC2)CC1` (stereo not given), the AC50 is 25 µM (active).
Consider `CCN(CC)CCNc1ccc(CNC=O)c2sc3ccc(OC)cc3c(=O)c12`, for which the AC50 was 12.2 µM (active).
Turning to `CCc1ccc(CCOc2ccc(CC3SC(=O)NC3=O)cc2)nc1` (stereo not given), the outcome was inactive.
Turning to `NC(=O)N(O)[C@@H]1C=C[C@H](Oc2cccc(Oc3ccc(F)cc3)c2)C1`, the AC50 was 7.64 µM (active).
Regarding `CCCOc1sc(C(=O)N2CCC(c3cc(CN)ccc3F)CC2)c(C)c1Br`, the AC50 was 1.27 µM (active).
Turning to `Cc1cc(C)c(O)c(C)c1`, the molecule was classed as inactive.
On to `c1ccc2c(c1)ccc1ccccc12`, for which the molecule was called inactive.
For `CCC(=C(c1ccc(O)cc1)c1ccc(OCCN(C)C)cc1)c1ccccc1`, the AC50 was 0.598 µM (active).
The same measure, in the same setting: the same measure for `CCCCCCCCCCCCCC[N+](C)(C)C`: 0.558 µM (active).
Regarding `CCC(C)(C)C1CCC(O)CC1` (stereo not given), the call was inactive.

The values above are taken from PubChem BioAssay (EPA / NIEHS).
